Bioassay records deposited in PubChem by National Center for Advancing Translational Sciences (NCATS).
Only some compounds are listed: those with a hit (about 7.3% of all), similar ones and a draw of the others.
Luc counter: Counterscreen for Luciferase (Kinase-Glo TM) Inhibition; Luciferin 4-monooxygenase (Photuris pensylvanica), Q27757; Kinase-Glo luciferase, ATP luminescence, 8 min; Potency, µM (top dose mostly 38.3 µM), for inactives: top-dose activity change, negative = inhibition, actives largely listed as inhibitors; 200,000 tested, 0.28% active; AID 1379, 2008; further: on the % scale 0 is the no-effect control and ±100 the full control effect; nearly all actives have a fitted effect of over 60% in size
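Substrate mix (final 50 mM imidazole pH 7.2, 50 mM KCl, 7 mM MgCl2, 10 uM ATP, 0.01% Tween 20, 0.05% BSA) plus pin-tool compound, then Kinase-Glo detection mix; 8 min ambient, luminescence read.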
NPC1 promoter act: qHTS Assay for NPC1 Promoter Activators. Huh7 NPC1 promoter luciferase reporter, 24 h. Potency, µM (top dose mostly 9.22 µM), for the others: at the top dose activation, actives largely listed as activators. 320,000 tested, 2.4% active; further: % of control where 0% means no effect; nearly all actives have a fitted effect of over 60% in size
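Cells: Huh7 expressing luciferase under the NPC1 promoter, 1500/well. Seeded 2 h, compound added, incubated 24 h at 37 °C. Luciferase reagent, 10 min ambient, then luminescence.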
ELG1 genotoxic: qHTS screen for small molecules that induce genotoxicity in human embryonic kidney (HEK293T) cells expressing luciferase-tagged ELG1; HEK293T ELG1-luciferase reporter, luminescence, 16 h; 330,000 tested, 1.3% active; Potency, µM (top dose mostly 46 µM), for inactives: at the highest dose activity change, positive = activation, hits mostly activators; AID 504466, 2011; further: % of control where 0% means no effect; nearly all actives have a fitted effect of over 60% in size
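Screening used a luciferase reporter fused to human ELG1 in HEK293T cells. Luminescence was read on a CCD plate imager after 16 hr exposure and 30 min ONE-Glo incubation.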
Rab9 promoter act: qHTS Assay for Rab9 Promoter Activators | Huh7 Rab9 promoter-luciferase reporter, luminescence, 24 h | Potency, µM (titrated, usually from 9.22 µM), for inactives: at the top dose activation, negative = inhibition, actives largely listed as activators | 320,000 tested, 2.8% active | AID 485297, 2010; further: % of control where 0% means no effect; nearly all actives have a fitted effect of over 60% in size
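Cells were plated at 1500 per well in reduced-serum medium with 10% FBS and left 2 h. Compound in DMSO was then added for 24 h at 37 °C. Reporter signal was read by luminescence after 10 min with luciferase detection reagent.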
FLuc counter: qHTS profiling assay for firefly luciferase inhibitor/activator using purifed enzyme and Km concentrations of substrates (counterscreen for miR-21 project); Luciferin 4-monooxygenase (Photinus pyralis), P08659; purified FLuc, Km substrates, luminescence inhibition; Potency, µM (top dose mostly 57.5 µM), for inactives: at the top dose activity change, negative = inhibition, hits mostly inhibitors; 360,000 tested, 6.9% active;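 further: plate controls were vehicle for no effect and reference inhibitor for full effect; nearly all actives have a fitted effect of over 55% in size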
Target sequence (P08659 whole entry, looked up): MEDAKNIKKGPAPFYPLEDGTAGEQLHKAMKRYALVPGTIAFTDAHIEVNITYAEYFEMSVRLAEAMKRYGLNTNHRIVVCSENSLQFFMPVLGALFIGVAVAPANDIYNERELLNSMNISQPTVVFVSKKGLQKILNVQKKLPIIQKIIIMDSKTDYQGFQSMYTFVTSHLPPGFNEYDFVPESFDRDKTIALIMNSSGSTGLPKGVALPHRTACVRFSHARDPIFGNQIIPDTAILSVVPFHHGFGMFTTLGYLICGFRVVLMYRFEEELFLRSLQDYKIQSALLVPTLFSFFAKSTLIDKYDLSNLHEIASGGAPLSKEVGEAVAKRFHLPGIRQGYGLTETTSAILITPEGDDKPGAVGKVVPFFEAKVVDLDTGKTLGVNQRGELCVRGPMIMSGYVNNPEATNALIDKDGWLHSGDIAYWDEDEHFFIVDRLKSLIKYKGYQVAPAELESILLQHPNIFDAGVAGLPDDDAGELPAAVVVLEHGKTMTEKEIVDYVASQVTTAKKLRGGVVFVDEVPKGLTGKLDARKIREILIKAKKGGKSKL
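Biochemical qHTS of compounds, final roughly 60 µM downward over six points, against 10 nM purified firefly luciferase using Km concentrations of substrates (10 uM D-luciferin, 10 uM ATP) in Tris acetate pH 7.5 buffer; luminescence output.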
SMN2 splice enh: qHTS Assay for Enhancers of SMN2 Splice Variant Expression | Potency, µM (series often up to 46.1 µM), without a hit: at the top dose activity change, positive = activation, actives largely listed as activators | HEK293 SMN2-luciferase splicing reporter, luminescence, 30-36 h | 210,000 tested, 2.8% active; further: % of control where 0% means no effect; nearly all actives have a fitted effect of over 55% in size
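HEK293 cells carry an SMN2 […]–luciferase reporter in which exon 7 inclusion puts luciferase in frame. Cells were plated 10-12 h before compound addition, then incubated 30-36 h at 37C. ONE-Glo luminescence was read; sodium butyrate at 4.5 mM final served as control.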
Starred values were filed as active, the others as inactive; ? = inconclusive; . = no result given; [ ] = another dose, or the depositor's remark. The call rests on the fitted dose curve; in most records, active means well fitted curve in the direction sought with a large enough effect; inconclusive means small, poorly fitted or top-dose-only effect, or another doubt; inactive means no such curve, though single readings can be large; an effect the other way counts as inactive or inconclusive. Potency means the concentration at half of the fitted maximal effect.

SMILES	Luc counter	NPC1 promoter act	ELG1 genotoxic	Rab9 promoter act	FLuc counter	SMN2 splice enh
O=C(O)c1cc(N/N=C/c2ccc(OCc3ccccc3)cc2)ccc1Cl	1%	2.5µM*	?	0.56µM*	6.7µM*	11µM*
COc1ccc(C(=O)NCCNc2ccccc2[N+](=O)[O-])cc1	-1%	1.6µM*	12µM*	0.63µM*	4.8µM*	11µM*
Cc1cccc(OCCn2c(-c3ccc(Cl)cc3)nc3ccccc3c2=O)c1C	.	.	.	.	-2%	8%
CC(C)(C)c1ccc(COc2ccsc2C(=O)O)cc1	0%	10%	18%	?	15µM*	16%
Cc1cccc2c1-c1sc(C(=O)N3CCN(c4ccccc4)CC3)cc1CO2	.	.	.	.	1%	24%
Cc1ccc(/C=C/C(=O)NCCCc2ccccc2)cc1	0%	1%	-3%	-1%	-26%	-10%
CCc1ccc(-n2c(N3CCN(c4cccc(C)c4C)CC3)nc3ccccc3c2=O)cc1	.	.	.	.	1%	1%
O=C(O)c1ccccc1C(=O)NCCCn1ccnc1	.	-4%	0%	0%	-1%	.
COc1ccc(C(=O)Nc2ccc3c(c2)nc(CCNC(=O)c2ccco2)n3C)cc1	.	4%	4%	30%	15µM*	.
COc1cc(C(=O)N2CCN(CCc3ccccn3)CC2)cc(OC)c1OC	.	.	.	.	-2%	.
O=C(NNC(=O)c1cc2ccccc2o1)c1ccc(Cl)cc1	.	1%	1%	1%	2%	.
COc1ccccc1NC(=O)CN1C(=O)C(c2ccc(F)cc2)=NC1(C)C	.	.	.	.	2%	-5%
Cc1ccccc1-c1ccc(C(=O)Nc2cccc(F)c2)o1	-4%	6%	?	15%	9.5µM*	13%
CCN(CC)S(=O)(=O)c1cccc(NC(=O)COc2ccc(Cl)cc2Br)c1	1%	0%	-1%	-3%	21µM*	-37%
OCC1CCCN(C(=S)NCCc2ccccc2)C1 (configuration not stated)	2%	3.2µM*	?	?	17µM*	?
O=C(Nc1ccc(N2CCOCC2)cc1)c1cc2ccccc2o1	-13%	3.5µM*	?	1.8µM*	5.4µM*	2.8µM*
O=C(COc1ccc2c(c1)OCO2)Nc1ccc(Cl)cn1	.	2µM*	?	3.5µM*	13µM*	.
Cc1cccc(N2CCN(C(=O)c3cccc(-n4c(C)nc5cccnc54)c3)CC2)c1C	.	.	.	.	-4%	.
O=C(/C=C/c1ccc(F)cc1)NC(=S)Nc1ccccc1O	.	?	10%	22%	-10%	.
COc1ccc(-c2nnc(SC(C)C(=O)O)o2)cc1 (configuration not stated)	.	.	.	.	12µM*	-1%
Cc1cc(SCc2ccc(Cl)cc2Cl)nc(=O)[nH]1	.	-12%	0%	-7%	5%	.
CN(C)c1ccc(C(=S)Nc2ccccc2)cc1	-3%	2.8µM*	?	1µM*	1.5µM*	26%
COC(=O)CCNC(=O)NC(CCC(C)C)c1c(-n2cccc2)sc2c1CCN(C)C2 (configuration not stated)	.	.	.	.	2%	.
CC(=O)Nc1cccc(-c2csc(Nc3ccc(C)cn3)n2)c1	-1%	1µM*	1.8µM*	0.89µM*	0.43µM*	2.2µM*
COC(=O)c1nnn(CC(=O)Nc2c(C)cccc2C)c1N	.	.	.	.	-1%	-3%
SMILES	Luc counter	NPC1 promoter act	ELG1 genotoxic	Rab9 promoter act	FLuc counter	SMN2 splice enh
O=C(N/N=C/c1c[nH]c2ccccc12)c1ccc(Cl)cc1	.	?	13%	?	7.6µM*	.
Cc1ccc(S(=O)(=O)Nc2ccc3c(c2)OCCO3)cc1C	2%	-3%	5%	0%	21µM*	.
CCOC(=O)/C(C#N)=C/N=c1ccc(C)cn1C	.	?	?	?	17µM*	.
COc1ccc(-n2nc(C(=O)NCC(=O)N3CCCCCC3)c3ccccc3c2=O)cc1OC	.	12%	-5%	2%	6.7µM*	.
N#Cc1cccc(NC(=O)N2CC[C@@]3(CCCN(C(=O)c4cccc(F)c4)C3)C2)c1	-1%	.	.	.	.	-17%
Cc1nc(NC(=O)c2ccc(Br)o2)sc1C	?	?	17%	?	7.6µM*	?
COc1cc(C2N(C)C(=O)c3ccccc3N2C)ccc1O (configuration not stated)	.	-4%	-1%	0%	3%	.
O=C(O)c1cc(=O)c2cccc(O)c2[nH]1	1%	.	.	.	.	0%
O=C(/C=C/c1cccc([N+](=O)[O-])c1)N(c1ccccn1)c1ccccn1	.	-3%	1%	2%	0%	.
Cc1ccc(OCCNc2cc(N3CCN(CCO)CC3)ccc2[N+](=O)[O-])cc1C	-1%	0%	-2%	-5%	24µM*	-4%
O=C(/C=C/c1ccc2c(c1)OCO2)NC1CCCC1	.	4%	15%	0%	15µM*	.
O=C1CSC2(C(=O)N(Cc3ccccc3F)c3ccccc32)N1c1cccc(C(F)(F)F)c1 (configuration not stated)	.	.	.	.	-1%	.
CCC(=O)OCc1cnc(C)c2oc(=O)c(C(=O)Nc3ccc(CC)cc3)cc12	.	.	.	.	0%	.
O=C(O)c1cc(S(=O)(=O)Nc2ccc3c(c2)OCCO3)c(Cl)cc1Cl	-3%	2%	9.2µM*	4%	?	-12%
COc1ccc(/C(N)=N/OC(=O)c2ccc(C)c([N+](=O)[O-])c2)cc1	1%	20%	?	21%	19µM*	-2%
COC(=O)c1ccc(-c2ccc(Cl)cc2)nc1C	-7%	1.6µM*	8.2µM*	1.4µM*	1.3µM*	5µM*
O=C(Nc1ccc(Oc2ccccc2)cc1)c1ccc(F)c(S(=O)(=O)N2CCN(c3ccccc3F)CC2)c1	.	.	.	.	0%	.
CCOC(=O)C1CCCN(C(=O)CNC(=O)c2nn(-c3ccc(OC)c(Cl)c3)c(=O)c3ccccc23)C1 (configuration not stated)	.	-1%	-12%	0%	6.7µM*	.
c1coc(-c2nnc(-c3ccco3)nn2)c1	.	?	4%	?	17µM*	.
O=C(COc1ccc(F)cc1)Nc1ccc2nc(SCC(=O)N3CCCC3)sc2c1	.	.	.	.	-11%	.
CC(C)(C)c1ccc(C(=O)Nc2ccccc2Cl)cc1	-5%	0.79µM*	0%	0.71µM*	1.9µM*	.
O=C(N/N=C/c1cc2c(cc1Br)OCO2)c1c[nH]c2ccccc12	-1%	2.5µM*	8%	2.5µM*	9.5µM*	11µM*
Cc1ccccc1C(=O)Nc1cccc(C(=O)OCc2cc(=O)n3c4c(sc3n2)CCCC4)c1	.	.	.	.	0%	.
O=C(O)c1ccc(N/N=C/c2ccc(-c3ccc(Cl)cc3Cl)o2)cc1	.	?	?	21%	0.95µM*	.
